Test results taken from the antibiotic and cytotoxicity screens of Wong et al. (2023).
Out of some 39,000 compounds screened, about 3,300 (8.5%) were called active. Only a selection was taken, and actives are over-represented in it overall.

Test system: HepG2
Experiment: cytotoxicity call (relative viability < 0.9)
Settings: 10 µM

Structure (SMILES) | cytotoxicity call
C[C@H]1CN([C@@H](C)CO)C(=O)Cc2cc(NC(=O)Nc3ccccc3)ccc2O[C@@H]1CN(C)Cc1ccc(Cl)c(Cl)c1 | active
Cc1noc(C)c1S(=O)(=O)Nc1ccc2c(c1)C(=O)N([C@@H](C)CO)C[C@H](C)[C@@H](CN(C)C(=O)Nc1ccc(C(F)(F)F)cc1)OCCCC[C@H](C)O2 | active
C[C@H](CO)N1C[C@H](C)[C@@H](CN(C)Cc2ccc3c(c2)OCO3)OCCCC[C@H](C)Oc2ccc(NC(=O)CCC(F)(F)F)cc2C1=O | inactive
C[C@@H]1CN([C@H](C)CO)C(=O)Cc2cc(NC(=O)Nc3cccc4ccccc34)ccc2O[C@H]1CN(C)Cc1ccc(-c2ccccc2)cc1 | inactive
CC(C)C(=O)Oc1ccc(CO)cc1C(CCN(C(C)C)C(C)C)c1ccccc1.O=C(O)C=CC(=O)O (centres undefined) | active
O=C(O)CC[C@H]1CCC(=O)N1 | inactive
C[C@@H]1CCCCO[C@H](CN(C)S(=O)(=O)c2ccc(Cl)cc2)[C@@H](C)CN([C@H](C)CO)C(=O)c2cc(NS(=O)(=O)c3cccs3)ccc2O1 | inactive
O=C(O)C12CC(C1)C2 | inactive
C[C@H](CO)N1C[C@H](C)[C@@H](CN(C)C(=O)c2ccccc2)OCCCC[C@H](C)Oc2ccc(NC(=O)CCC(F)(F)F)cc2C1=O | inactive
C[C@H]1CCCCO[C@@H](CN(C)Cc2ccc(Cl)c(Cl)c2)[C@@H](C)CN([C@@H](C)CO)C(=O)c2cc(NC(=O)Nc3ccc(C(F)(F)F)cc3)ccc2O1 | inactive
COc1ccc(S(=O)(=O)N[C@H]2CC[C@@H](CCNC(=O)CN3CCOCC3)O[C@H]2CO)cc1 | inactive
CN(C)CCCNC(=O)C[C@@H]1CC[C@@H]2[C@@H](COc3ccc(NS(C)(=O)=O)cc3C(=O)N2C)O1 | inactive
C[C@@H]1CN([C@@H](C)CO)C(=O)Cc2cc(NS(=O)(=O)c3ccc(F)cc3)ccc2O[C@@H]1CN(C)S(=O)(=O)c1cn(C)cn1 | inactive
COc1ccc(-c2cc(=O)c3c(O)cc(O[C@@H]4O[C@H](CO)[C@@H](O)[C@H](O)[C@H]4O[C@@H]4O[C@H](COC(C)=O)[C@@H](O)[C@@H](O)[C@H]4O)c(O)c3o2)cc1 | inactive
COc1cccc(NC(=O)N[C@H]2C=C[C@H](CC(=O)N3CCN(C)CC3)O[C@@H]2CO)c1 | inactive
Cc1ccc(S(=O)(=O)N(C)C[C@H]2Oc3ccc(NC(=O)NC(C)C)cc3CC(=O)N([C@@H](C)CO)C[C@H]2C)cc1 | inactive
C[C@@H]1CN([C@H](C)CO)C(=O)c2c(c3ccccc3n2C)-c2ccccc2CO[C@H]1CN(C)S(=O)(=O)c1ccc(Cl)cc1 | inactive
C[C@@H]1CN([C@H](C)CO)S(=O)(=O)c2ccc(C#CCN(C)C)cc2O[C@@H]1CN(C)S(=O)(=O)c1cccc(F)c1 | inactive
C[C@@H]1CCCCO[C@H](CN(C)Cc2ccc3c(c2)OCO3)[C@H](C)CN([C@@H](C)CO)C(=O)c2cc(NC(=O)NC3CCCCC3)ccc2O1 | active
